# The list is not random: actives were taken first. Their share in the collection is about 21%.
# AMA1-RON2 inh = inhibitors of Plasmodium falciparum AMA1-RON2 interaction; AlphaScreen AMA1-biotinylated RON2 peptide binding; Potency, µM (titrated, usually from 58.2 µM), for the others: at the highest dose activity change, negative = inhibition, usual class: inhibitors; actives 0.2% (n = 360,000);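 further: potency means the concentration at half of the fitted maximal effect; 0% = vehicle wells and -100% = peptide control; nearly all actives have a fitted effect of over 45% in size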
#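 AMA1 (3D7) with his tag at 25 nM final met compounds first, then biotinylated RON2 peptide at 25 nM; detection used donor plus acceptor beads, 10 µg/mL apiece, read by AlphaScreen after 30 min at room temperature.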
# Shiga toxin inh = inhibitors of Shiga toxin in Vero cells. Vero cells, Shiga toxin protein synthesis inhibition reporter. inhibition, % at 38.7 µM. actives 9.2% (n = 290,000). AID 2315; in the data active means inhibition mostly above about 28%, no sharp cut-off; inactive means mostly below about 43%; further: 0% is about no effect
# Pf growth 48h = inhibits P. falciparum growth in the first generation, 48 h; P. falciparum luciferase growth in erythrocytes, 48 h; Potency, µM (titrated, usually from 28.7 µM), inactives show top-dose activity change, negative = inhibition, actives largely listed as inhibitors; actives 5.9% (n = 310,000); AID 504832; further: potency means the concentration at half of the fitted maximal effect; on the % scale 0 is the no-effect control and ±100 the full control effect
#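 A one-generation exposure of luciferase-tagged malaria parasites in RPMI 1640/Albumax erythrocyte culture, 37 C and 5% CO2. Inhibition is inferred from decreased luminescence after adding detection reagent.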
# HCV inhibitor = blocks hepatitis C virus | actives 3.4% (n = 340,000) | Potency, µM (doses to about 41.8 µM), inactives show at the top dose activity change, negative = inhibition, hits mostly inhibitors | Huh7.5.1 HCVcc-Cre infection, luciferase reporter, 44 h | AID 651820; further: potency means the concentration at half of the fitted maximal effect; on the % scale 0 is the no-effect control and ±100 the full control effect
#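 Seed cells (1,000/well) for 4 h; treat with compound and infect with HCVcc-Cre, moi about 0.5. Incubate 44 h, then detect luciferase activity.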
# Pf growth 96h = inhibits malaria parasite growth, 96 h; P. falciparum luciferase reporter growth, 96 h; Potency, µM (highest dose often 28.7 µM), without a hit: at the highest dose activity change, negative = inhibition, usual class: inhibitors; actives 6.9% (n = 320,000); further: potency means the concentration at half of the fitted maximal effect; on the % scale 0 is the no-effect control and ±100 the full control effect
#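 Delayed-death screen, second-generation endpoint: infected erythrocytes, 2% hematocrit, 0.05% parasitemia final; 96 hours at 37 C, 5% CO2; luciferase detection reagent; luminescence decrease equals reduced growth.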
# Cycloheximide cs = counter-screen for Shiga toxin inhibitors: cycloheximide protein synthesis inhibition | cell reporter, cycloheximide protein synthesis inhibition counterscreen | max response, % | actives 12% (n = 300,000) | AID 2314; in the data active means max response mostly above about 13%, no sharp cut-off; inactive means mostly below about 14%; further: read at 38.3 µM for the half of the compounds with a filed dose; 0% is about no effect
# * = called active by the depositor; i = inactive; ? = inconclusive; . = no result given; ! = not active in a repeat; [ ] = another dose, or the depositor's remark. Unless noted, the call rests on the fitted dose curve; in most records, active means well fitted curve in the direction sought with a large enough effect; inconclusive means small, poorly fitted or top-dose-only effect, or another doubt; inactive means no such curve, though single readings can be large; an effect the other way counts as inactive or inconclusive.
SMILES,AMA1-RON2 inh,Shiga toxin inh,Pf growth 48h,HCV inhibitor,Pf growth 96h,Cycloheximide cs
Cn1c(Cn2c(=O)sc3ccccc32)nnc1SCC(=O)Nc1ccc(Cl)cc1,3.4%,-3.5,1.8%,6.1%,10.4µM*,-1.5
c1ccc(Oc2cnc3ccccc3n2)cc1,-10.4%,35.3,10.1%,2.1%,3.4%,21.4
COc1ccccc1NC(=O)c1cn(C)c(=O)c2cc(OC)c(OC)cc12,12.8%,-2.3,21.8%,-1.7%,8.28µM*,7.4
CCOC(=O)c1ccc2ncc(C(=O)OCC)c(Nc3ccc(N4CCOCC4)cc3)c2c1,?,-6.4,?,?,?,-0.4
COc1ccc(/C=C/C(=O)c2ccc(NC(=O)c3cccs3)cc2)cc1OC,-11.3%,70.3*,?,10µM*,-12.0%,22.4*
CN(C)c1ccc(C(=S)NC2CCCCC2)cc1,-15.5%,69.2*,85.2%,7.3%,1.5%,24.5*
CC(C)(C)c1nnc(NC(=O)c2ccc3c(c2)OCO3)s1,12.1%,169.8*,176.0%,3.2%,41.9%,39.5*
CC(CC(=O)N1CCc2ccccc21)n1cccn1 (stereo not drawn),-2.7%,25.0,25.7%,8.9%,?,26.8*
Cc1ccccc1OCCNc1cc(N2CC(C)NC(C)C2)ccc1[N+](=O)[O-] (stereo not drawn),?,-27.5,?,?,?,-4.9
O=c1[nH]c(O)c(/C=C2/C=CC(c3cc(Cl)ccc3Cl)=N2)c(=O)[nH]1,11.5%,-6.8,65.1%,31.6µM*,112.6%,0.4
Cc1nc(-c2cc(-c3nc(-c4ccc(C(F)(F)F)cc4)no3)no2)cs1,-2.9%,11.0,0.657µM*,20.0%,3.0%,8.8
Nc1c(C(=O)OCC2CCCO2)c2nc3ccccc3nc2n1C1CCCC1 (stereo not drawn),-6.4%,-11.9,10.4µM*,?,8.2%[5.75 µM],1.0
O=C1/C(=C/c2cccs2)COc2ccccc21,-16.2%,92.5*,23.7%,22.0%,22.6%,34.3*
C/C=C(\C)C(=O)NCCN1C2=NC[C@@H](C)N2C[C@@H]1Cc1ccc(OC)cc1,11.0%,-2.8,47.4%,22.7%,69.1%,0.6
CCOc1ncccc1C(=O)OCCCC(=O)c1ccc(Br)cc1,29.8%,.,-22.4%,5.8%,-28.2%,.
CCCOC(=O)C1=C(C)NC2=C(C(=O)CCC2)C1c1cccs1 (stereo not drawn),-0.2%,19.9,-12.6%,-3.3%,?,-1.8
Clc1ccc(-n2c(SC/C=C/c3ccccc3)nnc2-c2cccnc2)cc1,-27.7%,-11.8,11.7µM*,?,.,-3.8
Cc1cccc(-n2c(Cc3cc(=O)[nH]c(=O)[nH]3)nnc2SCC(=O)N2CCc3ccccc32)c1,-5.3%,9.7,-13.9%,.,?,15.1
CCOc1ccc(C(C)NC(=S)NC2CCCCC2)cc1 (stereo not drawn),8.4%,35.4,?,?,?,-2.2
CC(C)Nc1ncnc2c1cnn2-c1ccc(Cl)cc1,0.8%,31.0*,97.7%,?,247.0%,21.4*
COc1nc(-c2ccccc2)ccc1-c1noc(C)n1,26.1%,72.2*,75.8%,?,.,62.2*
CC(C)(C)c1ccc(C(=O)NCCOc2ccccc2F)cc1,4.9%,34.4*,38.6%,-3.4%,?,24.3
COc1ccc(CC(=O)NCC2CCCN(Cc3cccc(SC)c3)C2)cc1 (stereo not drawn),-1.3%,-3.0,?,-29.6%,?,-2.0
CC(C)COC(=O)N1C(COCc2ccccc2)CCC=CS1(=O)=O (stereo not drawn),.,22.1,.,.,.,14.4
COc1ccc(-c2c(-c3ccc4c(c3)OCO4)noc2C)cn1,-3.8%,66.7*,22.3%,2.7%,43.3%,24.8*
SMILES,AMA1-RON2 inh,Shiga toxin inh,Pf growth 48h,HCV inhibitor,Pf growth 96h,Cycloheximide cs
O=C(O)c1ccc(CSc2nc3ccc(N4C(=O)C5C6C=CC(C6)C5C4=O)cc3s2)cc1 (stereo not drawn),-5.8%,-11.7,-8.2%,11.3%,-24.1%,5.3
CCOc1ccc(OCCSc2nnnn2C2CCCCC2)cc1,21.4%,-2.9,11.1%,-26.6%,10.4µM*,-1.5
CC(C)(O)c1[nH]c2ccc(C#N)cc2c1C(C)(C)O,-4.0%,-6.2,23.9%,-6.6%,-4.3%,-3.3
Cc1ccccc1N(C(=O)CNC(=O)c1ccco1)C(C(=O)NC1CCCC1)c1ccncc1 (stereo not drawn),9.4%,-10.4,?,-4.6%,22.1%,-5.2
COc1ccccc1NC(=O)CSc1nnc(-c2ccc(C)cc2)o1,-5.9%,55.7,281.4%,-3.1%,?,41.0*
Cc1cc(OCCCC(=O)N2CCCCC2)cc(C)c1Cl,7.1%,31.6*,23.1%,?,-9.4%,12.6*
CCOc1ccccc1C(C(=O)NC1CCCCC1)N(C(=O)c1csnn1)C1CC1 (stereo not drawn),-9.3%,-6.9,-9.9%,5.0%,?,1.2
CSc1nnc2n(C3CCCCC3)c(=O)c3c4c(sc3n12)CCCC4,.,30.6,3.3%,14.3%,-6.9%,-1.4
COc1cc(OC)cc(C(=O)Nc2ccccc2-c2nnn(CC(N)=O)n2)c1,-3.5%,-12.3,?,-18.9%,18.4%,7.9
CC(=O)Nc1ccc2c(CSc3nnc(-c4cccnc4)n3-c3ccc(C)cc3C)cc(=O)oc2c1,-1.3%,-9.2,?,-19.6%,7.38µM*,-5.1
O=C(/C=C/Nc1ccc(F)cc1Br)c1ccccc1,-5.5%,40.2*,54.1%,0.3%,2.4%,38.8*
CCC(=O)N1CCCc2cc(S(=O)(=O)N3CCCc4ccccc43)ccc21,?,10.2,?,10µM*,-6.8%,17.7
COc1cccc([C@@H]2CC=C(C(=O)O)[C@H](c3ccccc3F)N2S(=O)(=O)c2ccc(C)cc2)c1,9.6%,.,?,11.7%,-18.0%,.
COc1ccccc1N1C(=O)C2C3C=CC(CC3)C2C1=O (stereo not drawn),21.7%,-5.5,10.4µM*,0.2%,-24.3%,-2.4
Cc1ccc(C(=O)NCc2ccc(F)cc2)s1,8.3%,.,.,3.1%,.,.
CC1CCCN(C(=O)Cn2nnc(-c3ccc(F)cc3)n2)C1 (stereo not drawn),0.0%,-5.0,33.4%,18.3%,21.0%,12.9
C/C(=N/NC(=O)c1ccc(-c2ccccc2)cc1)c1cc(O)cc(O)c1,39.0%,8.9,-10.8%,-13.6%,-10.7%,17.5
O=C(O)c1ccccc1SCC(=O)N1CCc2ccccc21,22.1%,1.7,114.7%,-8.9%,118.3%,-1.4
CCOc1cc(N2CCOCC2)c(OCC)cc1NC(=O)COC(=O)c1c(C)noc1C,1.6%,.,.,.,.,.
CCS(=O)(=O)N1CCC(c2nc(-c3ccc(C)cc3)no2)CC1,2.7%,74.0*,78.4%,?,?,55.4*
